cardiac RTF act – cardiac RTF calcium sensitivity activators, primary screen, biochemical, IANBD-TnC fluorescence, EC20 calcium; 340,000 compounds, 0.24% hits; IANBD-labeled TnC RTF fluorescence at EC20 calcium; 0% EC20 calcium, 100% full calcium; activation, % at 7.2 µM; Troponin I, cardiac muscle (Homo sapiens) + Troponin T, cardiac muscle (Homo sapiens) + …;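 active means activation above the mean over all tested compounds plus 3 SD, cut at about 30% in these data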;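 further: rise in fluorescence read as greater calcium sensitivity of cardiac thin filaments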
Cardiac RTF inh – cardiac RTF calcium sensitivity inhibitors, primary screen, biochemical, IANBD-TnC fluorescence, EC70 calcium; IANBD-labeled cardiac RTF, Ca2+ fluorescence; inhibition, % at 7.15 µM; 340,000 compounds, 0.12% hits;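 active means inhibition above the mean inhibition of all tested compounds plus 3 SD, cut at about 17% in these data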;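 further: assay run at fixed EC70 calcium of 1.6 mM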
Bcl-xL primary – inhibitors of human Bcl-xL, primary screen, biochemical, fluorescence polarization, HTS | Bcl-2-like protein 1 (Homo sapiens), Q07817 | inhibition, % at 10.9 µM | 320,000 compounds, 0.7% hits | AID 2129, 2009 | GST-Bcl-xL / FITC-Bim BH3 peptide fluorescence polarization;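 active means inhibition above the mean of all tested compounds plus 3 SD, cutoff set per campaign, cut at about 30% in these data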;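 further: 0% = DMSO wells and 100% = unlabeled Bim-BH3 peptide competitor; inhibitors lower millipolarization by displacing the labeled peptide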
Target sequence (Q07817 whole entry, looked up): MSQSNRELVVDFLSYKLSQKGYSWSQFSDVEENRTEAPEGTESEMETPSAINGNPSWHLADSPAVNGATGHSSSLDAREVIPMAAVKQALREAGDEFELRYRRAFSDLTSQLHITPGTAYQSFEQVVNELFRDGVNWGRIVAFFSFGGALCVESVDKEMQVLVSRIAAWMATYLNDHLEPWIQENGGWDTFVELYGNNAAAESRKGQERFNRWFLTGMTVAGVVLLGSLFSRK
E coli Lon inh – inhibitors of E. coli Lon protease, primary screen, biochemical, fluorescence polarization. AID 602123, 2011. purified E. coli Lon protease. inhibition, % at 7.94 µM. P0A9M0. 360,000 compounds, 0.42% hits; in the data active means inhibition above about 13%, passing the limit was not always enough;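 further: 0% = enzyme with probe and DMSO and 100% = no enzyme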
GLD-1 RNA inh – GLD-1/TGE RNA complex disruptors, primary screen, biochemical, fluorescence polarization; Female germline-specific tumor suppressor gld-1 (Caenorhabditis elegans), Q17339; purified GLD-1 + fluorescein TGE RNA; inhibition, % at 5.96 µM; 320,000 compounds, 0.44% hits;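 active means percent inhibition above a per-plate cutoff, the plate mean of test compounds plus 3 SD, cut at about 30% in these data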;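 further: 0% = DMSO wells with GLD-1 and probe and 100% = wells lacking GLD-1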
E coli Lon conf – E. coli Lon protease inhibitor retest, confirmation, biochemical, fluorescence polarization; shares compounds with E coli Lon inh; purified E. coli Lon; inhibition, % at 7.94 µM; 1,400 compounds, 31% hits; in the data active means inhibition above about 16%;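 further: 0% = enzyme with probe and DMSO and 100% = no enzyme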
An asterisk follows results filed as active; / = no result shown; + = active, no number. In the library only some 1.2% were active in any assay of this set; here they are far more common.

SMILES | cardiac RTF act | Cardiac RTF inh | Bcl-xL primary | E coli Lon inh | GLD-1 RNA inh | E coli Lon conf
CCOC(=O)c1sc(NC(=O)c2cc3n(n2)C(C(F)(F)F)CC(c2cccs2)N3)c(C(=O)OCC)c1C (stereo not given) | -2 | 0 | 6 | -4 | 0 | /
COCCn1c(N)c(N(Cc2ccccc2)C(=O)C2=COCCO2)c(=O)[nH]c1=O | -3 | -9 | 3 | 29* | 22 | 6
Nc1ccc2c(O)cc(S(=O)(=O)O)cc2c1 | 58* | -63 | / | 137* | / | 3
COc1ccc(-c2cnc(N)nc2-c2ccc(OCc3ccccc3)cc2O)cc1 | -1 | 0 | 4 | -3 | 5 | /
COc1ccccc1/C=c1\sc2nc(-c3ccco3)nn2c1=O | -4 | -1 | 21 | -9 | 0 | /
O=C(CN1C(=O)COc2ccc(S(=O)(=O)N3CCOCC3)cc21)Nc1cccc(Cl)c1 | -7 | -5 | 4 | 19* | 4 | 1
CC1C(=O)N(Cc2cn(CCC3OCCO3)nn2)CCS(=O)(=O)N1Cc1ccc(-c2ccc(F)cc2)cc1 (stereo not given) | / | / | / | -1 | / | /
O=C(CCS(=O)(=O)Cc1ccccc1F)N1CCc2ccccc2C1 | 11 | 0 | 8 | 18* | -1 | -17
O=C(O)CCC(=O)Nc1ccc(-c2nnc(-c3ccco3)o2)cc1 | 0 | -4 | 6 | 3 | 8 | /
Cc1cccn2c(=O)c(C=C(C#N)C#N)c(N3CCN(C)CC3)nc12 | -1 | 5 | 58* | 17* | 25 | 13
COc1ccc(N(C)C(=O)c2cc3c(s2)-c2ccc(Cl)cc2S(=O)(=O)C3)c(OC)c1 | 0 | -3 | 1 | 20* | 5 | -6
C=CCOC(=O)C1=C[C@H](c2coc3ccccc3c2=O)[C@@H](CCCO)[C@H](OCC)O1 | 4 | -10 | -8 | 26* | 6 | 1
CCOC(=O)N1CCN(Cc2nc3ccc([N+](=O)[O-])cc3c(=O)n2-c2ccccc2F)CC1 | 10 | -7 | 0 | 18* | 2 | 0
O=C(Nc1ccccc1C(=O)N1CCN(Cc2ccccc2)CC1)c1ccc(F)cc1 | -1 | 5 | 3 | 22* | 1 | -1
CCN1CCN(C(CNS(=O)(=O)c2ccccc2)c2cccnc2)CC1 (stereo not given) | 0 | 0 | 6 | 19* | 7 | -6
CCCOc1ccc(/C=C/C(=O)Nc2ccc([N+](=O)[O-])cc2)cc1 | 8 | 2 | 3 | 19* | -6 | -102
COc1cccc(NC(=O)N(C)C[C@H]2Oc3ncc(Br)cc3C(=O)N([C@H](C)CO)C[C@H]2C)c1 | / | / | / | 13* | / | -11
CC1CCCCC1NC(=O)CN1C(=O)c2cccc(N)c2C1=O (stereo not given) | 5 | -14 | / | 17* | / | 26*
COCCNC(=O)C1(C)CCCN(Cc2ccc(C)c3ccccc23)C1 (stereo not given) | / | / | / | 8 | / | /
Cc1ccc(OCC(=O)O)c(-n2nc3ccccc3n2)c1 | -1 | 4 | 7 | -4 | -3 | /
COCCNC(=O)c1c[nH]c2ccc(S(=O)(=O)Nc3ccc(F)cc3F)cc2c1=O | -5 | -2 | 5 | 6 | -2 | /
C=CCc1cccc(/C=N/NC(=O)c2ccccc2OC)c1O | -2 | -8 | -3 | -2 | 0 | /
Nc1nc(N=Nc2ccc(O)cc2)cc(=O)[nH]1 | / | / | / | 67* | / | 35*
CCC1=NN2C(=N)/C(=C\c3ccc(SCc4ccco4)o3)C(=O)N=C2S1 | 11 | -27 | 21 | -97 | 2 | /
CCn1c(=S)[nH]c2sc3c(c2c1=O)CCCC3 | -1 | -4 | 9 | -2 | 9 | /
SMILES | cardiac RTF act | Cardiac RTF inh | Bcl-xL primary | E coli Lon inh | GLD-1 RNA inh | E coli Lon conf
Nc1ccccc1N=Nc1ccccc1N | -4 | -19 | 46* | 49* | 17 | 40*
COc1ccc(N(C)C(=O)c2cc3c(s2)-c2ccccc2OC3)c(OC)c1 | -2 | 0 | 6 | 8 | -2 | /
Cc1nnc(N2CCC(C(=O)N3CCCCC3)CC2)c2nn(-c3ccc(Cl)cc3)c(C)c12 | -3 | 1 | 9 | -6 | -1 | /
COc1ccc(Cl)cc1NC(=O)N1CCC(C)CC1 | 1 | -8 | 6 | -5 | 5 | /
COc1cc(C(=O)OCC(=O)N2c3ccccc3NC(=O)C2(C)C)ccc1OCC(C)C | -19 | -14 | 4 | 21* | 8 | -5
CC1CCN(C(=O)C2CCN(c3ncnc4c3nc3n4CCCCC3)CC2)CC1 | -4 | 4 | 6 | 20* | 3 | -1
c1ccc(Nc2ccccc2Nc2ccccn2)nc1 | 6 | -4 | 98* | 33* | 141* | 2
CCOc1ccc(/C(O)=C2/C(=O)C(=O)N(c3ccccn3)C2c2ccc(C)cc2)c(C)c1 (stereo not given) | -5 | 0 | -2 | 26* | 1 | -5
CCOC(=O)C1CCCN(C(=O)c2cc(-c3ccccc3)nc3ccccc23)C1 (stereo not given) | 0 | 2 | 3 | -1 | 0 | /
O=C(Oc1ccc2c(c1)OCC2=O)c1ccccc1 | 1 | -3 | -2 | 19* | 0 | 23*
CCOC(=O)c1cc2c(=O)n3cccc(C)c3nc2n(CCCOC)c1=NC(=O)c1cccnc1 | -4 | -17 | 10 | -6 | 4 | /
COC(=O)Cc1cc(=O)oc2cc(OC)ccc12 | 4 | -2 | 1 | 1 | 1 | /
O=C(N/C(=C/c1ccc(Br)cc1)C(=O)N1CCOCC1)c1ccco1 | 5 | -4 | 3 | 4 | 5 | /
COc1ccccc1OCC(=O)NC1CCCc2ccccc21 (stereo not given) | -3 | -7 | 4 | 4 | -5 | /
COc1ccc(NC2CCN(C3CC(=O)N(c4ccc(F)c(Cl)c4)C3=O)CC2)cc1 (stereo not given) | 4 | 0 | 3 | 17* | 3 | -3
COc1ccc(Cl)cc1S(=O)(=O)n1ccnc1C(C)C | -4 | -2 | 5 | 17* | 0 | 2
CCN1CC=C2C(C#N)=C(N)C(C#N)(C#N)C(CCc3ccccc3)C2C1 (stereo not given) | 35* | -41 | 155* | 27* | 110* | 21*

Source: PubChem BioAssay
